According to PubChem BioAssay (EPA / NIEHS):
Activity calls are given as the source filed them. Rule for the calls: active = hit-call score of the fitted dose curve at least 0.9, where 1 is the maximum; inactive = score below 0.9.

Read-out: Broad substrate specificity ATP-binding cassette transporter ABCG2 (Homo sapiens) (UniProt Q9UNQ0)
Experiment: LTEA_HepaRG_ABCG2: Life Technologies and Expression Analysis (LTEA) Assay for ABC Transporter (ABCG2) using HepaRG (AID 2283465)
Conditions: mRNA level, 48 h; actives raise or lower the signal
Method: LTEA_HepaRG is a cell based, multiplexed-readout assay that uses HepaRG, a human liver cell line, with measurements taken at 48 hours after chemical dosing on a 96-well plate.LTEA_HepaRG_ABCG2 is one of 102 assay component(s) measured in the LTEA HepaRG cell culture assay. It is a marker of Steatosis/NR mediated transport.Data from the assay component LTEA_HepaRG_ABCG2 was analyzed into 1 endpoint. This assay endpoint, LTEA_HepaRG_ABCG2, was analyzed with bidirectional fitting relative to DMSO as the negative control and baseline of activity. Using a type of inducible reporter, measures of mRNA induction for gain or loss-of-signal activity can be used to understand regulation of transcription factor activity. To generalize the intended target to other relatable targets, this assay endpoint is annotated to the transporter intended target family, where the subfamily is ABC transporter.
A total of 1060 chemcials from the ToxCast library were tested in eight-point concentration-response experiments. Cell culture and cytotoxicity assays were conducted at Thermo Fisher Scientific's Custom Services facility (Madison, WI). A single lot of human HepaRG cells (Thermo Fisher Scientific, Frederick, MD) was used for the cell culture experiments. 96-well format collagen type I coated plates of human HepaRG cells were prepared using established methods. Briefly, cryopreserved HepaRG cells were thawed, plated at a density of approximately 100,000 cells/well in HepaRG Thaw, Plate, and General Purpose media (HPRG770, Thermo Fisher Scientific), and incubated for 48 hours. 0.5% DMSO was selected as vehicle control to balance the requisite need of DMSO in HepaRG cultures to maintain differentiation (for example, baseline metabolism, proportions of hepatocytes vs. cholangiocytes), while enabling further hepatic receptor pathway activation (for example, PXR and CAR) in response to chemical exposure. 48 hours after plating, the culture medium was replaced with HepaRG Serum-Free Incudtion Media. Cells were exposed to each test chemical in duplicate and maintained in CO2 incubators for another 48 hours. Chemical plates were thawed to room temperature and 200x concentrations of treatment groups were prepared. 8-point conentration-reponse curves were made with the highest exposure at 100 uM, followed by half-log dilutions, all in 0.5% DMSO. Each test plate contained variouse controls, induction positive controls (1mM phenobarbital), cytotoxicity positive controls ([…] aflatoxin B1), vehicle controls (0.5% DMSO), and total lysis controls (0.5% DMSO). Cell morphology images were taken using an Essen IncuCyte FLR automated microscope, with six 96-well plates imaged in about 24 minutes. Images were captured and exported and JPEG files. Spent culture media was transfered to black-well plates for the LDH assay, and remaining media was sorted at -80 C for later use. Cells were treated with RLT buffer and frozen until shipped for gene expression analysis. Total RNA was isolated from the cell suspension in 75 uL of Buffer RLT (Qiagen, Germantown, MD 20874) by Quintiles/Expression Analysis (Durham, NC) using a custom isolation procedure. Total RNA from each plate well was transferred to a preamplification plate. Fluidigm's 96.96 Dynamic ArrayTM (Fluidigm, Amsterdam, the Netherlands) technology was used for gene expression analyses by quantitative reverse transcription polymerase chain reaction (qRT-PCR, performed by Quintiles/Expression Analysis, Durham, NC)89. Standard TaqManTM Assays (Applied Biosystems/ThermoFisher Scientific, Foster City, CA) were used to assess the expression of 93 genes selected based on their selectivity and sensitivity to important hepatic receptors known to be modulated by environmental chemicals; importance in human hepatocyte functionality; and hepatotoxicity. […]

Broad substrate specificity ATP-binding cassette transporter ABCG2 (Homo sapiens), sequence (Q9UNQ0 whole entry, looked up): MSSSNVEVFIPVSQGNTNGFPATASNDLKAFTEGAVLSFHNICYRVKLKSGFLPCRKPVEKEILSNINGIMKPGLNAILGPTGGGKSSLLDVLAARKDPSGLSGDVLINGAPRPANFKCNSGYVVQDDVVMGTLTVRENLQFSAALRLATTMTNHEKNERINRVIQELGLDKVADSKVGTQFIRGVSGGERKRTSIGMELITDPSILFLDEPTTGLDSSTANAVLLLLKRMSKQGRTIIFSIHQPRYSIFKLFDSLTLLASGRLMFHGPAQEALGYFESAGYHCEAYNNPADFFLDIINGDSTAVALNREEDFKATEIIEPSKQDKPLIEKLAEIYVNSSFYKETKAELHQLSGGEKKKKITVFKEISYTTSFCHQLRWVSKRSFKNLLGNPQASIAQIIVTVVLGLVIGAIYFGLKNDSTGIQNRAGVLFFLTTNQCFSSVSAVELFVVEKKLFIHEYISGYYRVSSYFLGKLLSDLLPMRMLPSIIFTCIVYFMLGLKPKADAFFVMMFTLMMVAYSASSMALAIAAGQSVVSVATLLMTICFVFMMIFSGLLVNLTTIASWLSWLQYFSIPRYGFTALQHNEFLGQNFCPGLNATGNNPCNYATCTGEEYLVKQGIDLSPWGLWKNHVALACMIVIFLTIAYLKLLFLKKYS

**Q.** With `CCOC(=O)C(O)(c1ccc(Cl)cc1)c1ccc(Cl)cc1` as the compound, how does the outcome read?
**A.** The outcome was “inactive”.

**Q.** `CCNc1nc(NC(C)C)nc(SC)n1` was tested. Which outcome did it give?
**A.** Its outcome is “inactive”.

**Q.** For `CCOP(=S)(OCC)SCSC(C)(C)C`, which outcome is on record?
**A.** Its outcome is “inactive”.

**Q.** For `ClC(Cl)=C(c1ccc(Cl)cc1)c1ccc(Cl)cc1`, which AC50 is on record?
**A.** Its AC50 is 8.74 µM (active).

**Q.** Which outcome does the source give for `c1ccc(-c2ccccc2)cc1` here?
**A.** Its outcome is “inactive”.

**Q.** How did the outcome turn out when `CCCCCCCCOC(=O)c1ccccc1C(=O)OCCCCCCCC` was run?
**A.** Its outcome is “inactive”.

**Q.** For `C=CC(N)=O`, which outcome is on record?
**A.** Its outcome is “inactive”.

**Q.** With `Cc1ccccc1CO[C@@H]1C[C@@]2(C(C)C)CC[C@]1(C)O2` as the compound, how does the outcome read?
**A.** The outcome was “inactive”.

**Q.** `Oc1c(Cl)c(Cl)c(Cl)c(Cl)c1Cl` was tested. Which AC50 did it give?
**A.** The AC50 was 6.05 µM (active).

**Q.** With `Cc1cccc([N+](=O)[O-])c1` as the compound, how does the outcome read?
**A.** Its outcome is “inactive”.

**Q.** For `NS(=O)(=O)C(F)(F)C(F)(F)C(F)(F)C(F)(F)C(F)(F)C(F)(F)C(F)(F)C(F)(F)F`, which AC50 is on record?
**A.** Its AC50 is 3.42 µM (active).

**Q.** How did the outcome turn out when `O=C(O)C(F)(F)C(F)(F)C(F)(F)C(F)(F)C(F)(F)C(F)(F)C(F)(F)C(F)(F)C(F)(F)F` was run?
**A.** Its outcome is “inactive”.

**Q.** With `Cc1ccccc1[N+](=O)[O-]` as the compound, how does the outcome read?
**A.** Its outcome is “inactive”.

**Q.** `O=C(O)C(F)(F)C(F)(F)C(F)(F)C(F)(F)C(F)(F)F` was tested. Which AC50 did it give?
**A.** Its AC50 is 9.92 µM (active).

**Q.** Which AC50 does the source give for `CC1=C2C[C@H]3[C@@H](CC=C4C[C@@H](O)CC[C@@]43C)[C@@H]2CC[C@]12O[C@@H]1C[C@H](C)CN[C@H]1[C@H]2C` here?
**A.** The AC50 was 12.1 µM (active).

**Q.** How did the outcome turn out when `CCOCCOC(C)=O` was run?
**A.** Its outcome is “inactive”.

**Q.** With `CCC(C)c1cc([N+](=O)[O-])cc([N+](=O)[O-])c1O` (stereo not given) as the compound, how does the outcome read?
**A.** The outcome was “inactive”.

**Q.** `CC(c1ccc(O)cc1)(c1ccc(O)cc1)c1ccc(O)cc1` was tested. Which AC50 did it give?
**A.** Its AC50 is 33.8 µM (active).

**Q.** How did the AC50 turn out when `CC#Cc1cc(C)nc(Nc2ccccc2)n1` was run?
**A.** The AC50 was 29.9 µM (active).

**Q.** `COS(=O)(=O)OC` was tested. Which outcome did it give?
**A.** The outcome was “inactive”.

**Q.** Which outcome does the source give for `CCC(=O)O[C@H]1CC[C@H]2[C@@H]3CCC4=CC(=O)CC[C@]4(C)[C@H]3CC[C@]12C` here?
**A.** Its outcome is “inactive”.

**Q.** Which outcome does the source give for `CCCN(CCC)N=O` here?
**A.** Its outcome is “inactive”.

**Q.** `O=S(=O)(O)C(F)(F)C(F)(F)C(F)(F)C(F)(F)F` was tested. Which outcome did it give?
**A.** The outcome was “inactive”.

**Q.** How did the outcome turn out when `CC(C)C(=O)OCC(C)(C)C(OC(=O)C(C)C)C(C)C` (stereo not given) was run?
**A.** The outcome was “inactive”.

**Q.** For `C[C@]12CCC(=O)C=C1CC[C@@H]1[C@@H]2CC[C@]2(C)C(=O)CC[C@@H]12`, which AC50 is on record?
**A.** The AC50 was 19.7 µM (active).

**Q.** How did the outcome turn out when `Oc1ccc(Cl)cc1Cl` was run?
**A.** The outcome was “inactive”.

**Q.** `ClC1=C(Cl)[C@]2(Cl)[C@@H]3[C@@H]4C[C@@H]([C@H]5O[C@@H]45)[C@@H]3[C@@]1(Cl)C2(Cl)Cl` was tested. Which AC50 did it give?
**A.** Its AC50 is 20.8 µM (active).

**Q.** How did the outcome turn out when `Nc1ccc(-c2ccc(N)cc2)cc1` was run?
**A.** Its outcome is “inactive”.

**Q.** Which outcome does the source give for `O=NN(c1ccccc1)c1ccccc1` here?
**A.** The outcome was “inactive”.

**Q.** For `Cc1ccccc1O`, which outcome is on record?
**A.** The outcome was “inactive”.

**Q.** `Nn1cnnc1` was tested. Which outcome did it give?
**A.** Its outcome is “inactive”.

**Q.** `COc1ccc(O)c(C(C)(C)C)c1` was tested. Which outcome did it give?
**A.** Its outcome is “inactive”.

**Q.** `CCC(C)(CC)c1cc(NC(=O)c2c(OC)cccc2OC)on1` was tested. Which outcome did it give?
**A.** Its outcome is “inactive”.

**Q.** For `Clc1ccc(C(c2ccccc2Cl)C(Cl)(Cl)Cl)cc1` (stereo not given), which AC50 is on record?
**A.** Its AC50 is 4.48 µM (active).

**Q.** With `Cc1cc2c3c(c1)C(c1ccccc1)=N[C@@H](NC(=O)c1ccncc1)C(=O)N3CC2` as the compound, how does the AC50 read?
**A.** Its AC50 is 10.1 µM (active).

**Q.** How did the AC50 turn out when `c1cc2ccc3cccc4ccc(c1)c2c34` was run?
**A.** The AC50 was 4.08 µM (active).

**Q.** `CCCCCCCCCC[N+](C)(C)CCCCCCCCCC` was tested. Which AC50 did it give?
**A.** The AC50 was 72.8 µM (active).

**Q.** Which outcome does the source give for `O=S(=O)(O)C(F)(F)C(F)(F)C(F)(F)C(F)(F)C(F)(F)C(F)(F)F` here?
**A.** The outcome was “inactive”.

**Q.** With `ClC1=C(Cl)[C@]2(Cl)[C@@H]3[C@H]4C[C@H]([C@@H]5O[C@H]45)[C@@H]3[C@@]1(Cl)C2(Cl)Cl` as the compound, how does the AC50 read?
**A.** Its AC50 is 6.76 µM (active).

**Q.** With `N#Cc1ccc(N(CC(N)=O)CC(F)(F)F)cc1C(F)(F)F` as the compound, how does the outcome read?
**A.** The outcome was “inactive”.
